# Screening data: PubChem, National Center for Advancing Translational Sciences (NCATS)
# This is a sample that favours compounds with a hit; in the whole collection about 18% have one here.
# TDP1 cell CPT: qHTS for Inhibitors of human tyrosyl-DNA phosphodiesterase 1 (TDP1): qHTS in cells in presence of CPT | chicken DT40 Tdp1-/-;hTDP1 cells + 20 nM CPT, ATP luminescence, 48 h | Potency, µM (titrated, usually from 46.2 µM), without a hit: at the highest dose activity change, negative = growth inhibition, hits mostly inhibitors | 420,000 compounds, 12% hits | AID 686979, 2013; also: potency is read from the fitted curve at half-maximal effect; % is scaled to controls: 0 for no effect and ±100 for the full control effect; nearly all actives have a fitted effect of over 55% in size
#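 Chicken DT40 Tdp1-/- cells complemented with human TDP1, 400 cells/well, exposed to compounds plus 20 nM camptothecin for at least 48 h at 37 C; viability read as ATP content by CellTiter-Glo luminescence.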
# TGFb SMAD3 inh: qHTS for Inhibitors of TGF-b; Potency, µM (titrated, usually from 46.1 µM), inactives show at the top dose activity, negative = inhibition, usual class: inhibitors; 410,000 compounds, 1.2% hits; AID 588855, 2011; HepG2 CAGA-GFP TGF-b/SMAD3 reporter, GFP fluorescence, 18 h; TGF-beta stimulated, 500 pg/mL final; also: potency is read from the fitted curve at half-maximal effect; % is scaled to controls: 0 for no effect and ±100 for the full control effect; nearly all actives have a fitted effect of over 65% in size
#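 HEPG2 CAGA-GFP, 1000 cells/well; 2 h settle, 37 C; cpd via pin tool; TGF-b 500 pg/mL final; 18 h, 37 C; GFP imaging ex488/em500-530; %Activity normalised to -TGF-b and +DMSO controls; CRC fit, curve class.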
# DT40 TDP1 no CPT: qHTS for Inhibitors of human tyrosyl-DNA phosphodiesterase 1 (TDP1): qHTS in cells in absence of CPT; AID 686978, 2013; 420,000 compounds, 15% hits; DT40 Tdp1-/- hTDP1 cells, no CPT, ATP luminescence, 48 h; Potency, µM (series often up to 46.2 µM), for the others: at the top dose activity change, negative = growth inhibition, hits mostly inhibitors; also: potency is read from the fitted curve at half-maximal effect; % is scaled to controls: 0 for no effect and ±100 for the full control effect; nearly all actives have a fitted effect of over 55% in size
#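 Growth of hTDP1-complemented DT40 Tdp1-knockout cells is measured by ATP luminescence after at least 48 hr compound exposure at 37 °C, with DMSO substituting for the 20 nM CPT used in the parallel screen.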
# TDP1 block: qHTS Assay for Inhibitors of Tyrosyl-DNA Phosphodiesterase (TDP1). recombinant TDP1, AlphaScreen DNA substrate cleavage. 350,000 compounds, 0.28% hits. Potency, µM (doses to about 130 µM), without a hit: at the top dose activity change, negative = inhibition, actives largely listed as inhibitors. AID 485290, 2010; also: potency is read from the fitted curve at half-maximal effect; % is scaled to controls: 0 for no effect and ±100 for the full control effect; nearly all actives have a fitted effect of over 40% in size
# Target sequence (Q9NUW8 whole entry, looked up): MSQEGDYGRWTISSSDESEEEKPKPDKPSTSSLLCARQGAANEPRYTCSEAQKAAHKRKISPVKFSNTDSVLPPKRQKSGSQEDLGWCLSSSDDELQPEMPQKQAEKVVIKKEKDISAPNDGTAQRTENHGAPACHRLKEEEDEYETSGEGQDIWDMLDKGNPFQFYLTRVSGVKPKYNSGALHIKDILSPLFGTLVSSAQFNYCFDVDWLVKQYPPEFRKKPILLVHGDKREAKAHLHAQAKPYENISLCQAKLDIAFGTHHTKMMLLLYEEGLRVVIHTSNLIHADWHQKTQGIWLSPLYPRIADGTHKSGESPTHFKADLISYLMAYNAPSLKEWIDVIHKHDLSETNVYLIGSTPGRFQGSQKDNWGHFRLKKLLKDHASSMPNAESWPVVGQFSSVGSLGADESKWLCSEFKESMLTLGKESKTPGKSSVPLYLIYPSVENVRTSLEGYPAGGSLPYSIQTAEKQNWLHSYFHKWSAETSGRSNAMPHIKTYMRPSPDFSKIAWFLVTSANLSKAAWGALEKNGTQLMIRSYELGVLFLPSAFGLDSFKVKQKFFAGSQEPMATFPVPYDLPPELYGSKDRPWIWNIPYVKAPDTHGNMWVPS
#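 Enzyme-compound mixtures sat 15 min at room temperature, followed by a 5 min reaction with 15 nM final substrate and 10 min with AlphaScreen beads. Recombinant human Tdp1 was used at 1 nM final.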
# IL1B secr inh: qHTS for Inhibitors of Inflammasome Signaling: IL-1-beta AlphaLISA Primary Screen; THP-1 LPS/ATP IL-1B secretion, AlphaLISA, 16 h; hits give low values; activity change, % at 57.5 µM; 360,000 compounds, 4.7% hits; AID 743279, 2014; in the data active = activity change below about -50%; inconclusive = mostly about -30% to -49%; also: % is scaled to controls: 0 for no effect and ±100 for the full control effect
#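 Secreted IL-1B measured by AlphaLISA bead assay after 16 h compound exposure of THP-1 cells; compounds (final up to 57.5 uM) added 1 h before LPS (250 ng/mL) and ATP (1.25 mM) stimulation; lower signal means less secretion.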
# HepG2 viability: qHTS for Inhibitors of TGF-b: Cytotox Counterscreen; 410,000 compounds, 0.76% hits; Potency, µM (top dose mostly 46.1 µM), inactives show at the top dose activity change, negative = cytotoxicity, hits mostly cytotoxic; AID 588856, 2011; HepG2 CAGA-GFP viability, ATP luminescence, 18 h; also: potency is read from the fitted curve at half-maximal effect
#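 HepG2 CAGA-GFP cells (1000/well, DMEM with 1% FBS) received compound, then TGF-beta at 500 pg/mL final, and were incubated 18 hours at 37 degrees C. Viability was read by CellTiter-Glo luminescence. Media-only wells were set as complete cell-killing and DMSO as no toxicity.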
# Numbers without * were called inactive; u = inconclusive; x = not tested or not shown; ! = repeats disagree; [ ] = another dose, or the depositor's remark. Unless noted, calls follow the shape of the dose curve; as a rule, active = well fitted curve in the direction sought with a large enough effect; inconclusive = small, poorly fitted or top-dose-only effect, or another doubt; inactive = no such curve, though single readings can be large; an effect the other way counts as inactive or inconclusive.
SMILES,TDP1 cell CPT,TGFb SMAD3 inh,DT40 TDP1 no CPT,TDP1 block,IL1B secr inh,HepG2 viability
CN(Cc1ccccc1)c1nc2c(c(=O)n(C)c(=O)n2C)n1CCSc1ncccn1,23µM*,-5%,18µM*,2%,6,3%
OC[C@H]1O[C@H](n2cnc3c(NC4CCCC4)nc(Cl)nc32)[C@@H](O)[C@@H]1O,2%,x,-3%,12%[56.1 µM],x,x
COc1ccc(CC(N)c2csc(NC(=O)Nc3ccc(OC)cc3)n2)cc1 (configuration not stated),21µM*,u,16µM*,x,-50*,-82%
COc1cc(C(=O)N2CCCC(C)(C(=O)NS(=O)(=O)C3CC3)C2)cc(OC)c1OC (configuration not stated),1.6µM*,12%,0.92µM*,x,-16,6%
O=[N+]([O-])c1ccc(/C=C/c2nc3ccc([N+](=O)[O-])cc3[nH]2)cc1,5.8µM*,u,4.1µM*,-2%,-9,10%
O=C1N/C(=C/c2ccc(Br)cc2)C(O)=C1C=NCc1ccccc1,2.9µM*,4%,2.3µM*,3%,11,-13%
NC(=O)c1nsc(C(=O)N(CC(=O)NC2CCCCC2)Cc2ccc(F)cc2)c1N,-6%,19%,-11%,8%,-11,-22%
Cc1cccnc1NCc1ccc(O)c2ncccc12,4.6µM*,u,5.8µM*,10%,100,-40%
NC(=O)COc1ccc2oc(=O)cc(-c3cc4ccccc4o3)c2c1,u,-1%,u,-4%,-27,-2%
Cc1ccccc1-c1nc(CN2CCC(C(=O)NCCc3ccccc3)CC2)c(C)o1,15µM*,-23%,21µM*,3%,x,-18%
CCn1c(=O)c(=O)[nH]c2cc(C(=O)NCc3ccc(F)cc3)ccc21,17%,17%,1%,9%,10,1%
CCc1ccc(-c2cn3c(n2)SCC3)cc1,-11%,-1%,-8%,2%,-2,-13%
Cc1ccc(NC(=S)/C(=C(\[O-])c2ccc(C)c([N+](=O)[O-])c2)[n+]2ccccc2)cc1C,x,x,x,7%,x,x
COc1cccc(Nc2ncc3nc(C)c(=O)n(CCC#N)c3n2)c1,0.23µM*,x,0.92µM*,x,x,x
Cc1[nH]n(C)c(=O)c1C(=O)c1c(-c2ccccc2Cl)noc1C,2%,u,6%,-3%,-10,-60%
CC1(c2ccc3ccccc3c2)NC(=O)N(CC(=O)NCC(C)(C)N2CCOCC2)C1=O (configuration not stated),14%,-3%,-2%,1%[0.505 µM],-1,6%
O=C(CCN1C(=O)C2C3C=CC(C3)C2C1=O)Nc1ccccn1 (configuration not stated),-2%,0%,-5%,-2%,16,7%
C=CC[n+]1c(-c2ccc(OCC)cc2)csc1NNC(=O)Nc1ccccc1,7.3µM*,u,5.8µM*,8%,-22,-29%
COc1ccc(C(=O)NNC(=O)CSc2nnc(C3CC3)n2C)cc1,10%,-6%,7%,11%,1,-23%
COc1ccccc1C(=O)NNC1=C(C(=O)C(F)(F)F)CCC1,u,u,u,9%,83,-41%
O=C(NCc1ccccc1Cl)[C@@H]1CCCN1S(=O)(=O)c1ccc(Cl)cc1,u,-5%,16µM*,1%,-51*,-29%
O=C(CN1CCN(c2ccccn2)CC1)Nc1ccccc1,-9%,7%,-6%,-2%,-19,0%
Cc1nc2nc(NC(=O)C(C)C)[nH]n2c(=O)c1Cc1ccccc1,3%,-26%,-6%,2%,x,-13%
COC(=O)/C(Cc1cc(Br)c(OC)c(Br)c1O)=N/O,x,x,x,7%,x,x
Cc1cccc(C)c1N(C(=O)c1ccco1)C(C(=O)NC1CCCC1)c1ccncc1 (configuration not stated),0%,u,-22%,-8%,7,-51%
SMILES,TDP1 cell CPT,TGFb SMAD3 inh,DT40 TDP1 no CPT,TDP1 block,IL1B secr inh,HepG2 viability
CCN(CC)C(=O)C1=C(C)N(CCCN2CCCC2=O)C(=O)C(CC(=O)NCc2cccs2)C1 (configuration not stated),-7%,11%,-10%,x,-2,2%
CCN(CC)c1ccc(N)cc1,1.8µM*,u,1.6µM*,12%,-66*,-42%
CN(C)Cc1ccccc1CNC(=O)c1cccc(S(=O)(=O)Nc2ccc3c(c2)OCO3)c1,-19%,-23%,u,x,-26,-22%
O=S1(=O)c2ccccc2OC(COCc2ccccc2)CN1C1CC1 (configuration not stated),18µM*,-17%,18µM*,0%[56.1 µM],18,7%
COc1ccc(C)cc1N(C(=O)c1snc(C(N)=O)c1N)C(C(=O)NC1CCCC1)c1ccc(F)cc1 (configuration not stated),u,u,16µM*,-7%,-12,-10%
CN1CCc2cc(O)c(O)cc2C(c2ccccc2)C1 (configuration not stated),-12%,-20%,u,9%[56.1 µM],-22,-4%
O=C(CSc1ccsc1[N+](=O)[O-])N1CCN(c2ccc(Cl)cc2)CC1,u,u,u,x,19,-35%
O=S(=O)(c1ccc(-c2cnc(C3CC3)o2)cc1)N1CCN(c2ccc(F)cc2)CC1,0.92µM*,u,0.41µM*,9%,x,-28%
Cc1c(-c2cccc(NC(=O)Nc3ccc(Cl)cc3)c2)nc2ncccn12,u,u,u,9%,x,-3%
CCOC(=O)C(=CNc1cscc1S(=O)(=O)C(C)C)C(=O)OCC,-6%,-15%,u,0%,25,9%
Oc1c(Br)cc(C=Nc2ccc3nc(-c4ccccc4)[nH]c3c2)c(O)c1Br,16µM*,-5%,15µM*,3%,32,-21%
Nc1nc(=S)c2[nH]cnc2[nH]1,2.6µM*,u,1.8µM*,-13%[56.1 µM],0,1.4µM*
CC(=O)Nc1ccc(C(=O)N2CCCCC2c2cc(C(=O)NCc3ccccc3)no2)cc1 (configuration not stated),-12%,23%,-10%,x,-10,-2%
